The list is not random: actives were taken first. Their share in the collection is about 2.9%.
ADAM10 inh: ADAM10 inhibition, QFRET primary screen; inhibition, % at 7 µM; O14672; recombinant ADAM10, EDANS/DABCYL FRET peptide cleavage, 3 h; hit rate 0.62% among 370,000;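 active means inhibition above a per-campaign cutoff equal to the mean of compounds falling between control-based bounds plus 3 SD, cut at about 20% in these data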;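 further: 0% = DMSO wells while the 100% control is not disclosed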
proKLK7 act: proKLK7 (human) activation, primary screen; P49862; purified proKLK7, EDANS-DABCYL substrate fluorescence; 100% is mature enzyme control, 0% vehicle; activation, % at 7 µM; hit rate 0.9% among 370,000; AID 652039;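 active means activation above the mean of all tested compounds plus 3 SD, computed per campaign excluding outliers beyond control limits, cut at about 13% in these data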
PLC-gamma1 inh: blocks human PLC-gamma1 enzyme activity | P19174 | purified PLC-gamma1, fluorogenic substrate, fluorescence | inhibition, % at 12.2 µM | hit rate 0.84% among 370,000 | AID 720700; in the data active means inhibition above about 9.5%
Target sequence (P19174 whole entry, looked up): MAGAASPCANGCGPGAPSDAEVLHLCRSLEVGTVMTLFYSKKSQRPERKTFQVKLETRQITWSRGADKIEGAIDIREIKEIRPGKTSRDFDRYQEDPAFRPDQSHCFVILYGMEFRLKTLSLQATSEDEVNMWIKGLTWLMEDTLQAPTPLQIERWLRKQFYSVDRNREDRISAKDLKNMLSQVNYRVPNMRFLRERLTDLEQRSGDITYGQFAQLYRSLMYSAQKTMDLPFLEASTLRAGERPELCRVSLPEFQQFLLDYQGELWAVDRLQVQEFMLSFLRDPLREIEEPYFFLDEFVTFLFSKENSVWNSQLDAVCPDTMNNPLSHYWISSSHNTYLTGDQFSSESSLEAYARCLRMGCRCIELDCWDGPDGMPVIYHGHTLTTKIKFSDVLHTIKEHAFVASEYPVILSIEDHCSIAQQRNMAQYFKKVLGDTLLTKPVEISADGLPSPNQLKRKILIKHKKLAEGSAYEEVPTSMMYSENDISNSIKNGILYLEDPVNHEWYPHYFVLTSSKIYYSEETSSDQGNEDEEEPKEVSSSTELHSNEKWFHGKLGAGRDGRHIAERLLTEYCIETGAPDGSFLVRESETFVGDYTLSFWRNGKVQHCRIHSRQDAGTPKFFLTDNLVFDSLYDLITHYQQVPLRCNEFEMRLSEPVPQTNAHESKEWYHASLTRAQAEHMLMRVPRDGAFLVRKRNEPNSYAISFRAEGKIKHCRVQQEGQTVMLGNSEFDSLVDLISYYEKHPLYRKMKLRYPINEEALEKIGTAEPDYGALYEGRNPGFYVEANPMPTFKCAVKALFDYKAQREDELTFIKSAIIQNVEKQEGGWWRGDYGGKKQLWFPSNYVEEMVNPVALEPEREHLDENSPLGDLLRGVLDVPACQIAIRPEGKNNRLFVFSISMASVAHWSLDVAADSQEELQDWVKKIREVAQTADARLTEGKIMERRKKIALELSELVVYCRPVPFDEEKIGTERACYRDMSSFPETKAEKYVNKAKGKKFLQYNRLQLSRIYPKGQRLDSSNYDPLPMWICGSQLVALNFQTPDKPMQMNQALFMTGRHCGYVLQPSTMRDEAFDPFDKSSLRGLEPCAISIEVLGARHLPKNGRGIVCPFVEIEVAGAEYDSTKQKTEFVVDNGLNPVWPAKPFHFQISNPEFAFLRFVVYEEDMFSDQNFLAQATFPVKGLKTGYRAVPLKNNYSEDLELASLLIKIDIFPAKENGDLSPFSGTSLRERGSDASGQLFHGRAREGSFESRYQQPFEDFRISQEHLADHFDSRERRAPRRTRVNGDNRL
PLC-beta3 inh: blocks human PLC-beta3 enzyme activity; Q01970; Purified PLC-beta3, fluorogenic substrate, fluorescence; inhibition, % at 12.2 µM; hit rate 0.18% among 370,000; AID 720704; in the data active means inhibition above about 11%;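 further: 0% = median of compound wells on plate and 100% = full blocker control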
ADAM17 inh: inhibits human ADAM17 | hit rate 0.83% among 370,000 | recombinant ADAM17, EDANS/DABCYL FRET peptide cleavage | inhibition, % at 6.95 µM | P78536 | AID 720648;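 active means inhibition above the mean of compounds lying between control limits plus 3 SD, set per campaign, cut at about 8.5% in these data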;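 further: 0% = DMSO-only wells as the low control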
ADAM10 confirm: human ADAM10 inhibition, confirmation; hit rate 1% among 2,100; shares compounds with ADAM10 inh; AID 743208; ADAM10 QFRET peptide cleavage, EDANS fluorescence; inhibition, % at 6.95 µM;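 active means inhibition above about 20% chosen separately for each screening run, limit read from the data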;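 further: 0% = DMSO wells and 100% = marimastat wells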
ADAM17 counter: counter-screen for ADAM10 exosite inhibitors: inhibitors of human ADAM17; ADAM17 QFRET peptide cleavage, EDANS fluorescence; inhibition, % at 6.95 µM; AID 743214; shares compounds with ADAM10 inh; hit rate 0.5% among 2,100;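 active means mean triplicate inhibition above the solvent-only control wells' mean plus 3 SD, cut at about 12% in these data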;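 further: 0% = DMSO wells and 100% = marimastat wells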
* = called active by the depositor.

How did CCOC(=O)C1(Cc2cccc(Cl)c2)CCCN(C(=O)CCN2CCCC2=O)C1 (stereo not drawn) do in these assays?
ADAM10 inh: 0; proKLK7 act: -1; PLC-gamma1 inh: -1; PLC-beta3 inh: -6; ADAM17 inh: -6

What do the screens show for `CCOC(=O)Cn1cc(CN2C(C(=O)OC)CN(Cc3ccccc3)CCS2(=O)=O)nn1` (stereo not drawn)?
ADAM10 inh: 2; proKLK7 act: 0; PLC-gamma1 inh: 0; PLC-beta3 inh: 1; ADAM17 inh: -1

How did COc1ccc(S(=O)(=O)NCc2ccccn2)cc1Br do in these assays?
ADAM10 inh: 23*; proKLK7 act: 0; PLC-gamma1 inh: 8; PLC-beta3 inh: 3; ADAM17 inh: 5; ADAM10 confirm: -2; ADAM17 counter: 0

What do the screens show for `CCCNC(=O)C[C@H]1CC[C@H]2[C@@H](COc3ccc(NC(=O)Nc4ccccc4)cc3C(=O)N2C)O1`?
ADAM10 inh: -2; proKLK7 act: 0; PLC-gamma1 inh: 5; PLC-beta3 inh: 4; ADAM17 inh: 0

What do the screens show for `N#Cc1c(NC(=O)CCn2cnc3ccccc3c2=O)oc(-c2ccccc2)c1-c1ccccc1`?
ADAM10 inh: 20*; proKLK7 act: 1; PLC-gamma1 inh: -4; PLC-beta3 inh: -9; ADAM17 inh: 7; ADAM10 confirm: 16; ADAM17 counter: 6

What do the screens show for `O=C(Nc1ccc2c(c1)N(Cc1ccccc1)C(=O)c1ccccc1S2)NC1CC1`?
ADAM10 inh: 21*; proKLK7 act: 0; PLC-gamma1 inh: -2; PLC-beta3 inh: 4; ADAM17 inh: 7; ADAM10 confirm: 4; ADAM17 counter: 1

How did Cc1ccc(C(=O)NC2CCCCN(Cc3cccc(Cl)c3)C2=O)c(C)c1 (stereo not drawn) do in these assays?
ADAM10 inh: 5; proKLK7 act: 0; PLC-gamma1 inh: -1; PLC-beta3 inh: 0; ADAM17 inh: 1

What do the screens show for `O=C(NC(NC(=S)Nc1ccc(Cl)c(Cl)c1)C(Cl)(Cl)Cl)c1ccco1` (stereo not drawn)?
ADAM10 inh: 29*; proKLK7 act: 2; PLC-gamma1 inh: 2; PLC-beta3 inh: 6; ADAM17 inh: 9; ADAM10 confirm: 4; ADAM17 counter: 2

What do the screens show for `COc1ccc(S(=O)(=O)Nc2cc(OC)c(NC(=O)c3ccco3)cc2OC)cc1`?
ADAM10 inh: 21*; proKLK7 act: 0; PLC-gamma1 inh: 1; PLC-beta3 inh: -11; ADAM17 inh: 8; ADAM10 confirm: 1; ADAM17 counter: 0

Results for CCOC(=O)Cc1nc(N2CCN(C(=O)C3CCCO3)CC2)c2c(C)c(C(=O)OCC)sc2n1 (stereo not drawn) ?
ADAM10 inh: -12; proKLK7 act: 0; PLC-gamma1 inh: -11; PLC-beta3 inh: -15; ADAM17 inh: -1

What do the screens show for `O=C(Nc1ccc(Br)cc1)O[C@@H]1CC[C@@]23CCCN2C(=O)CCC[C@H]3C1`?
ADAM10 inh: 9; PLC-gamma1 inh: 3; PLC-beta3 inh: 1; ADAM17 inh: 3

How did CC(C)c1ccc(OCC(=O)NCc2ccccc2)cc1 do in these assays?
ADAM10 inh: 78*; proKLK7 act: 0; PLC-gamma1 inh: 1; PLC-beta3 inh: -1; ADAM17 inh: 0; ADAM10 confirm: 0; ADAM17 counter: 0

What do the screens show for `N#CCC[C@@H]1CC[C@]2(CCCN(S(=O)(=O)c3ccccc3)C2)O1`?
ADAM10 inh: -13; proKLK7 act: 0; PLC-gamma1 inh: 1; PLC-beta3 inh: -3; ADAM17 inh: -7

What do the screens show for `CCOC(=O)c1cc(-c2ccccc2C)n(CC2CC(c3ccc(OC)cc3)=NO2)n1` (stereo not drawn)?
ADAM10 inh: 23*; proKLK7 act: 0; PLC-gamma1 inh: 6; PLC-beta3 inh: 5; ADAM17 inh: 8; ADAM10 confirm: 1; ADAM17 counter: 0

How did O=C(O)c1cccc(NC(=S)N/N=C/c2ccccc2OCc2cccc(Br)c2)c1 do in these assays?
ADAM10 inh: -4; proKLK7 act: 0; PLC-gamma1 inh: -21; PLC-beta3 inh: -25; ADAM17 inh: -3

Results for CC(C)(C)c1ccc(Cn2nnc3c(=O)[nH]c(C4CCCN(C(=O)c5cccs5)C4)nc32)cc1 (stereo not drawn) ?
ADAM10 inh: 24*; proKLK7 act: -1; PLC-gamma1 inh: 8; PLC-beta3 inh: -3; ADAM17 inh: 8; ADAM10 confirm: 1; ADAM17 counter: 0

Results for C#CCN(Cc1ccco1)C(=O)c1nnc2c3ccccc3n(S(=O)(=O)c3ccc(C)cc3)c2n1 ?
ADAM10 inh: -42; proKLK7 act: -1; PLC-gamma1 inh: -17; PLC-beta3 inh: -22; ADAM17 inh: -8

What do the screens show for `COc1ccc(CN2C[C@]3(C=C4CCCCC4n4c(=O)n(-c5ccccc5)c(=O)n43)N=C2NC(=O)c2ccccc2)c(OC)c1` (stereo partly drawn)?
ADAM10 inh: 32*; proKLK7 act: 0; PLC-gamma1 inh: -10; PLC-beta3 inh: -12; ADAM17 inh: 8; ADAM10 confirm: 4; ADAM17 counter: 2

What do the screens show for `C=CCC[C@@H](Cc1ccc(F)cc1)C(=O)OC[C@H](C)NC(=O)[C@H](CC=C)CC(=O)N(CCO)Cc1ccccc1`?
ADAM10 inh: 4; proKLK7 act: 0; PLC-gamma1 inh: -1; PLC-beta3 inh: 1; ADAM17 inh: -1

What do the screens show for `O=C(COc1ccc(-c2nnco2)cc1)Nc1c(F)cccc1F`?
ADAM10 inh: 84*; proKLK7 act: 0; PLC-gamma1 inh: -2; PLC-beta3 inh: -3; ADAM17 inh: 0; ADAM10 confirm: -1; ADAM17 counter: 0

What do the screens show for `CCOC(=O)c1cc(-c2ccc(C)cc2)nc2nc(SC)[nH]c(=O)c12`?
ADAM10 inh: -409; proKLK7 act: 5; PLC-gamma1 inh: -149; PLC-beta3 inh: -154; ADAM17 inh: -95

What do the screens show for `O=C1Nc2ccc(S(=O)(=O)N3CCCCCC3)c3cccc1c23`?
ADAM10 inh: -108; proKLK7 act: 2; PLC-gamma1 inh: -308; PLC-beta3 inh: -404; ADAM17 inh: -29

What do the screens show for `CCNc1nc(NC(C)C)nc(SCCOc2ccc(C)cc2)n1`?
ADAM10 inh: 24*; proKLK7 act: 1; PLC-gamma1 inh: 7; PLC-beta3 inh: -3; ADAM17 inh: 7; ADAM10 confirm: 7; ADAM17 counter: 1

What do the screens show for `O=C(CC(Cc1ccccc1)C(=O)O)Nc1ccc(F)cc1` (stereo not drawn)?
ADAM10 inh: 21*; proKLK7 act: 0; PLC-gamma1 inh: 6; PLC-beta3 inh: -1; ADAM17 inh: 0; ADAM10 confirm: 0; ADAM17 counter: 0
